Assay outcomes from PubChem.
In the library only some 1.6% were active in any assay of this set; here they are far more common.
KCNQ2 pot = potentiators of rat KCNQ2 potassium channel | B-score at 10 µM | actives 0.54% (n = 310,000) | CHO-K1 KCNQ2, FluxOR thallium flux fluorescence; stronger effect = higher value;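 active = fluorescence ratio B-score at least 3 SD of library B-scores, with initial fluorescence B-score within 3 of them, cut at about 5.3 in these data; same plate scores as AID 2156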;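 note: B-score of peak minus minimum over baseline fluorescence ratio after K+ and Tl+ stimulus; positive B-score means potentiation of KCNQ2 with more thallium influx and brighter signal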
KCNQ2 block = KCNQ2 (rat) channel inhibition; O88943; CHO-K1 KCNQ2, FluxOR thallium flux, 20 min; stronger effect = lower value; B-score at 10 µM; actives 1.1% (n = 310,000); AID 2156;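 active = fluorescence ratio B-score at most minus 3 library SDs, with starting brightness B-score within 2 library SDs, cut at about -5.5 in these data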
KCNQ2 block conf = confirmation of rat KCNQ2 potassium channel inhibitors; activity change, negative = inhibition, % at 10 µM; actives 57% (n = 1,000); AID 493025; shares compounds with KCNQ2 block; KCNQ2-expressing cells, thallium flux, inhibition; stronger effect = lower value
KCNQ1 spec = human KCNQ1 activity in KCNQ2 inhibitor specificity screen. activity change, negative = inhibition, % at 10 µM. actives 15% (n = 1,000). AID 493026. shares compounds with KCNQ2 block. KCNQ1-expressing cells, FluxOR thallium flux fluorescence; stronger effect = lower value;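 active = activity change at least 3 SD of negative controls below their mean in both duplicate wells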;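 note: CHO cells stably transfected with KCNQ1 and depolarized by potassium stimulus; peak minus minimum fluorescence over baseline after thallium addition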
Target sequence (P51787 whole entry, looked up): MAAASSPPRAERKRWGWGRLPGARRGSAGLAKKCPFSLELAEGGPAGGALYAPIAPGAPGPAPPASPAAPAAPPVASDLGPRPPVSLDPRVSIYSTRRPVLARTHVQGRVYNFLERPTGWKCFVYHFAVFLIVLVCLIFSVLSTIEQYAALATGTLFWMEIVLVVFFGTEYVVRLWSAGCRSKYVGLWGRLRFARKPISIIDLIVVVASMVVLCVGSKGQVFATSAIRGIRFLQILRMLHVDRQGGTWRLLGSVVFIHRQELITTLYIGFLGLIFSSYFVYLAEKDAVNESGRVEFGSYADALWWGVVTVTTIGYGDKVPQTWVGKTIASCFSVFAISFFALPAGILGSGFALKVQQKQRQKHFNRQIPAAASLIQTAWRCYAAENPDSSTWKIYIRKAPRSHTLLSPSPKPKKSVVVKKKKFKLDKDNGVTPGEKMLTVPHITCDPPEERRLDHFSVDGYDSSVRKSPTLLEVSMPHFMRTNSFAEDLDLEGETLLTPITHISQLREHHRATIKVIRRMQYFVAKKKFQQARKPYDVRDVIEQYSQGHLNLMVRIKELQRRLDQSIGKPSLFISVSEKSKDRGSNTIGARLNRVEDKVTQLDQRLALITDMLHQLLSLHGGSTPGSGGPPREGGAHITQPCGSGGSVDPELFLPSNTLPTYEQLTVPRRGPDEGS
CHO Tl ctr = activity in parental CHO cells lacking KCNQ2; shares compounds with KCNQ2 block; thallium flux counter-screen; stronger effect = lower value; activity change, % at 10 µM; actives 14% (n = 1,000)
KCNQ2 inh confirm = blocks rat KCNQ2 current in automated patch clamp. calls only at 10 µM. KCNQ2-expressing cells. shares compounds with KCNQ2 block. actives 49% (n = 550)
Each line names hits and unclear results; the compound was inactive in the other large screens (follow-up assays come after a bar, where shown). Unless noted, the rule behind the calls is not given here.

Cc1ccc(-n2cc(C(=O)c3cc(Cl)ccc3O)cc(C#N)c2=O)cc1	none (no result: KCNQ2 pot)
COCCn1nnnc1C(c1ccc(OC)cc1)N1CCN(C(=O)c2ccco2)CC1 (stereo not given)	none
Cc1cccc(C)c1OCc1cc(C(=O)N2CCC(c3ccccc3)CC2)no1	KCNQ2 block -9.2 | KCNQ2 block conf -24% | KCNQ1 spec inactive | CHO Tl ctr inactive | KCNQ2 inh confirm active
Cc1cccc(C(=O)NNC(=O)c2ccccc2)c1	none
CC(OC(=O)c1nc(-c2ccccc2)n(-c2ccccc2)n1)C(=O)Nc1cc(Cl)cc(Cl)c1 (stereo not given)	KCNQ2 block -6.9 | KCNQ2 block conf inactive | KCNQ1 spec inactive | CHO Tl ctr inactive
CN1C(=O)/C(=C/c2cc(C(C)(C)C)c(O)c(C(C)(C)C)c2)NC1=S	none (no result: KCNQ2 pot)
COc1ccc(C(=O)CC(Nc2ccc([N+](=O)[O-])cc2)c2ccc(OC)cc2)cc1 (stereo not given)	KCNQ2 block -10.5 | KCNQ2 block conf -26.0% | KCNQ1 spec inactive | CHO Tl ctr inactive | KCNQ2 inh confirm inactive
O=S(=O)(c1ccc(Cl)s1)N1CCC(Cc2ccccc2)CC1	KCNQ2 block -7.43 | KCNQ2 block conf inactive | KCNQ1 spec inactive | CHO Tl ctr inactive
CC(=O)Nc1cccc(OCC(=O)Nc2ccccc2)c1	none
Cc1ccccc1NS(=O)(=O)c1nnc(NC(=O)c2ccccc2C)s1	none (no result: KCNQ2 pot)
CN(C)c1ccc(-c2sc(Nc3ccccc3)n[n+]2-c2ccc(F)cc2)cc1	none (no result: KCNQ2 pot)
COc1cccc(OC)c1OCc1cc(C2C3CCCC=C3C(C#N)=C(N)C2(C#N)C#N)c(C)cc1C (stereo not given)	KCNQ2 block -11.1 | KCNQ2 block conf inactive | KCNQ1 spec inactive | CHO Tl ctr inactive
COc1ccccc1NC(=O)CC1CCCC1	none
O=C(CNc1cccc(S(=O)(=O)N2CCCC2)c1)Nc1ccc(F)c(F)c1	none
Cc1c(Cl)cccc1NC(=O)CSc1ncnc2c1cnn2CCc1ccccc1	none (no result: KCNQ2 pot)
COc1ccc(COCC(O)CN(Cc2ccco2)Cc2ccccc2O)cc1 (stereo not given)	none (no result: KCNQ2 pot)
C/C(CC(=O)NCc1ccco1)=N\NC(=O)c1ccc([N+](=O)[O-])cc1Cl	none (no result: KCNQ2 pot)
O=C(CNCc1ccccc1)Nc1ccccc1-c1ccccc1	none (no result: KCNQ2 pot)
CCN(CC)C(=O)CSc1nc2ccccc2c(=O)n1CC1CCCCC1	KCNQ2 block -6.6 | KCNQ2 block conf -45% | KCNQ1 spec -38% | CHO Tl ctr -30% | KCNQ2 inh confirm active
OCCN1CCN(c2nc(-c3ccccc3)c3cc(Cl)ccc3n2)CC1	none (no result: KCNQ2 pot)
O=C(c1ccc(CS(=O)c2ccccc2Cl)o1)N1CCN(c2ccccn2)CC1 (stereo not given)	none (no result: KCNQ2 pot)
O=C(O)c1ccccc1C(=O)OCCCc1ccncc1	none
Cc1ccccc1C(=O)Nc1ccccc1N1CCCCC1	none (no result: KCNQ2 pot)
CCOc1cc(Br)c(C(C)NC(=O)c2cccnc2)cc1OCC (stereo not given)	none (no result: KCNQ2 pot)
C=CCOc1c(Br)cc(/C=N/O)cc1OCC	none (no result: KCNQ2 pot)
COCC(C)NC(C(=O)Nc1ccc(C)c(Cl)c1)c1ccccc1 (stereo not given)	KCNQ2 block -6.8 | KCNQ2 block conf inactive | KCNQ1 spec inactive | CHO Tl ctr inactive
O=C(Nc1ncc2c(n1)-c1ccccc1CC2)c1ccc(F)cc1	none
CNC(=O)NC(=O)C(NC1CCCc2ccccc21)c1ccccc1 (stereo not given)	none (no result: KCNQ2 pot)
Cc1cccc(N(CC(=O)NCCc2ccccc2)C(=O)c2csnn2)c1	none (no result: KCNQ2 pot)
Cc1cc(C)cc(OCCn2nnc3ccccc32)c1	none (no result: KCNQ2 pot)
COc1cc(OC)c(C2CC(=O)N3CN(C)CSC3=C2C#N)cc1OC (stereo not given)	none
COc1ccc(NC(C)C(=O)N/N=C/c2ccccc2OCc2cccc(Br)c2)cc1 (stereo not given)	none (no result: KCNQ2 pot)
Cc1c(C)n(C(=O)CSc2nc3ccccc3[nH]2)c2ccccc12	KCNQ2 block -10.7 | KCNQ2 block conf -30.0% | KCNQ1 spec inactive | CHO Tl ctr inactive | KCNQ2 inh confirm inactive
CCOC(=O)c1nn(-c2ccccc2)c(=O)cc1OCC(=O)Nc1ccccc1OCC	none (no result: KCNQ2 pot)
Cc1ccc(C)c(N2CCN(C(=O)c3ccc4c(c3)c(C)c(C)n4C)CC2)c1	KCNQ2 block -6.64 | KCNQ2 block conf inactive | KCNQ1 spec inactive | CHO Tl ctr inactive
O=C(Nc1cccnc1)c1cc(-c2cccc(Br)c2)nc2ccccc12	KCNQ2 block -6.72 | KCNQ2 block conf -27.5% | KCNQ1 spec inactive | CHO Tl ctr inactive | KCNQ2 inh confirm inactive
C/C(=N\O)C1(C)N(O)C(C)(C)C(c2ccco2)=[N+]1[O-] (stereo not given)	none (no result: KCNQ2 pot)
COc1cc(-c2cc(C(=O)Nc3ccccc3N3CCOCC3)c3ccccc3n2)cc(OC)c1OC	KCNQ2 block -7.8 | KCNQ2 block conf -31% | KCNQ1 spec inactive | CHO Tl ctr inactive | KCNQ2 inh confirm active
CN(C(=O)COC(=O)COc1ccc(Cl)cc1)C1CCCCC1	none (no result: KCNQ2 pot)
O=C(c1cn(-c2ccccc2)nc1-c1cccs1)N(CCO)Cc1ccccc1	KCNQ2 block -7.53 | KCNQ2 block conf inactive | KCNQ1 spec inactive | CHO Tl ctr inactive
CCCCn1cnc2c(c(-c3ccccc3)c(-c3ccccc3)n2Cc2ccco2)c1=N	KCNQ2 block -7.64 | KCNQ2 block conf -27.0% | KCNQ1 spec inactive | CHO Tl ctr inactive | KCNQ2 inh confirm inactive
COc1ccc(-c2cc(C(=O)Nc3ccccc3N3CCOCC3)c3ccccc3n2)cc1OC	KCNQ2 block -8.16 | KCNQ2 block conf -38.0% | KCNQ1 spec -35.0% | CHO Tl ctr -28.0% | KCNQ2 inh confirm active
O=C(Nn1c(-c2ccccc2)nc2ccccc2c1=O)c1ccco1	none
C#CCN(CC=C)C(=O)c1ccc2nc(C3CCCCC3)oc2c1	none
Cc1nn(-c2ccccc2)c2c1C(c1ccc([N+](=O)[O-])cc1)N1C(=N2)C(=O)Nc2ccccc21 (stereo not given)	none
N#Cc1nc(COc2ccc(F)cc2)oc1N1CCN(Cc2ccccc2)CC1	KCNQ2 block -7 | KCNQ2 block conf -16% | KCNQ1 spec inactive | CHO Tl ctr inactive | KCNQ2 inh confirm active
O=c1c2ccccc2nc(SCc2nc3ccccc3s2)n1Cc1ccco1	none (no result: KCNQ2 pot)
CCOC(=O)C1CCN(c2nc(N)c3c(N)nc(SCC(=O)O)cc3c2C#N)CC1	none
CCOC(=O)C1CCN(C(=O)C2CCN(S(=O)(=O)c3cccc4nsnc34)CC2)CC1	none
CCOc1ccccc1NC(=O)c1ccccc1-c1nc(-c2ccccc2)no1	none (no result: KCNQ2 pot)
CC(NC(=O)N(Cc1ccccc1)Cc1ccc2c(c1)OCO2)(C(F)(F)F)C(F)(F)F	none (no result: KCNQ2 pot)
